Out of some 48,000 compounds screened, about 13,000 (27%) showed an effect of 50% or more. The list shows a part of the results.
tested on: Wolbachia pipientis; test: Anti-Wolbachia Cell-Based Screen; format: functional; parameters: scale not given: in the data most compounds retested in dose-response had high values; conditions: 5 µM

Compound	Percent Effect
c1cc(CN2CCCC(c3noc(C4CC4)n3)C2)no1 (centres undefined)	4.824%
CCC(C)Nc1ccc2c(c1)C1(CCOCC1)C(=O)N2c1ccccc1 (centres undefined)	13.06%
O=C(Nc1ccc(F)c(Br)c1)N1CCCC1	7.891%
Cc1nccc([C@H]2C[C@@H]3CCN(S(C)(=O)=O)C[C@H]3O2)n1	116.1%
Cc1nn(C)c(C)c1C1CCCN1Cc1nc(C)c2ccccc2n1 (centres undefined)	40.75%
Cc1cc(CN2CCC(CNC(=O)c3cnc(C)nc3C)C2)[nH]n1 (centres undefined)	-6.024%
COc1ccccc1C(C)CNC(=O)c1c(C)nn(C)c1OC (centres undefined)	-4.025%
CNS(=O)(=O)CC(=O)N(C1CC1)C1Cc2ccccc2C1	0.4054%
CC(=O)Nc1cc(C(=O)Nc2cc(CC(C)(C)C)nn2C)ccc1F	-21.96%
CCN(Cc1noc(CC(C)C)n1)Cc1cccc(F)c1O	21.71%
COCCc1noc(CN2CCCC2Cn2nc(C)nc2C)n1 (centres undefined)	103.9%
COc1ccc(N2CCN(Cc3noc(CC(C)C)n3)C(C)C2=O)cc1 (centres undefined)	87.05%
Cc1ccsc1CNC(=O)NC1CCCc2c1cnn2CCO (centres undefined)	0.2453%
O=C(CCc1cc2n(n1)CCCN(C(=O)c1ccncc1)C2)NC1CC1	139.8%
O=C(C1CSc2ccccc2O1)N1CCN(CCO)CC1 (centres undefined)	-0.8425%
CN1C(=O)CC(C(=O)O)C12CCN(Cc1ccc(Cl)c(F)c1)CC2 (centres undefined)	-9.63%
COC(=O)CN1Cc2cc3c(cc2NCCC1=O)OCO3	87.85%
CCc1nccn1CCC(=O)N1CC[C@H](CO)[C@H](O)C1	-12.26%
O=C(Cn1cc(C(=O)O)ccc1=O)Nc1ccc(Cl)cc1F	21.2%
CNS(=O)(=O)CC1CCCN1c1ccc(Cl)cn1 (centres undefined)	-0.6453%
CC(C)(C)c1noc(OCC(=O)NCC(F)(F)F)n1	4.463%
Cc1nc(C2CCCNC2)cc(N(C)CCc2ccccc2)n1 (centres undefined)	1.735%
CCN1CCN(C(=O)NCc2cc[nH]n2)CC1	108.7%
COCC1c2nnn(CC3CC3)c2CCN1C(=O)c1sccc1C (centres undefined)	4.054%
O=C(O)[C@@H]1CN(CCOCCO)C[C@H]1c1ccccc1	-10.46%
Cn1cc(C2(C)CN(Cc3ccc(N4CCCC4)nc3)CCO2)cn1 (centres undefined)	-5.624%

Compound	Percent Effect
Cn1cccc1C(=O)N1CCC(c2nccn2Cc2ccncc2)CC1	14.15%
CC(C)(C)C(=O)N[C@H]1C[C@@H](Cc2cc(CN3CCOCC3)on2)C1(C)C	-2.41%
CN(C)C(=O)Cn1cc(C(=O)N2CCCc3cccc(F)c32)nn1	105.3%
N#Cc1cc(CSCCN2CCOCC2)ccc1F	-6.22%
CS(=O)(=O)NC1CC2(CCN(CC3CC3)CC2)Oc2ccccc21.O=C(O)C(F)(F)F (centres undefined)	88.61%
O=C(c1cc(C2CC2)nc2onc(-c3ccccc3)c12)N1CC[C@H](O)C1	6.458%
COC[C@H]1CCC[C@H]1Nc1ncnc2c1CCNCC2	95.23%
Cc1cccc(NC2CCN(C(=O)Nc3cc(F)ccc3F)CC2)n1	100.1%
O=C(c1ccc2[nH]c(=O)[nH]c2c1)N1CCC(Nc2cccnn2)CC1	102.4%
CC1CN(C(=O)c2ccc(C(N)=O)cc2)c2ccc(F)cc2O1 (centres undefined)	-13.6%
CC(C)n1cnc2c1C(C(=O)NCCC#N)N(Cc1ccccc1)CC2.O=C(O)C(F)(F)F (centres undefined)	-22.73%
CCCc1cc(C(=O)N(C)Cc2cccc3cnccc23)n(C)n1	-5.635%
CN1CCOC(CN(C(=O)Cc2ccccc2F)c2nccs2)C1 (centres undefined)	-6.62%
CCc1nc(Cn2ccnc2-c2nccn2C)no1	0.7793%
COc1cc(OC)cc(C2(O)CCN(Cc3ncc(C)o3)CC2)c1	10.39%
c1cn(-c2ccc(CN3CCCC3)cc2)c(-c2cc3n(n2)CCNC3)n1	4.696%
Cn1ccc2c(C(=O)N3CCN(C(=O)C4CCCC4)CC3)cccc21	117.3%
Cc1noc(C)c1CN1CCc2ncc(Cn3cccn3)n2CC1.O=C(O)C(F)(F)F	-5.332%
Cc1cc(-c2nn3c(C)nnc3s2)n[nH]1	0.3213%
CC(C)C(=O)NC1CCCN(C(=O)c2ccccc2O)C1 (centres undefined)	105%
CNC(=O)[C@@H]1C[C@@H](NC(=O)c2cn(C)nc2C)CN1Cc1sccc1C	22.01%
O=C(CN1CCN(c2ncnc3cccc(F)c23)CC1)N1CCCC1	6.401%
CN1CCN([C@@H]2CCN(CC3=Cc4cc(Cl)ccc4OC3)C[C@H]2O)CC1	-16.81%
O=C(c1ccsc1)N1CCc2nnc(COc3cncnc3)n2CC1	-11%
CC(C)OC(=O)CN1N=C(C(=O)N2CCCC2)S(=O)(=O)c2ccccc21	15.65%
c1cc(-c2cnc(C3CCNCC3)cn2)n[nH]1	125.1%

Compound	Percent Effect
COc1cnc(N2CCN(C)CC2)nc1-c1ccnn1C	-15.65%
CN(C)CCN1C[C@@H]2CN(C(=O)C3CCOC3)C[C@@H]2C1=O.O=C(O)C(F)(F)F (some centres undefined)	-5.233%
CCC(=O)N1CCC(c2nc(N3CCCC3)ncc2S(C)(=O)=O)CC1	99.88%
Cc1n[nH]c(C2CN(C(=O)c3ccnc(C4CC4)n3)CCO2)n1 (centres undefined)	-13.72%
Cc1nc(CN2CCCC(c3cnccn3)C2)cs1 (centres undefined)	124.4%
CSc1ccc(-c2nc(CN3CCC(NC(C)=O)CC3)c(C)o2)cc1	26.44%
O=C(NC1CCCC1)NC1CCC(C(=O)N2CCSCC2)CC1 (centres undefined)	9.425%
COCc1nc(CN2CC(C)(c3ccccc3)CCC2=O)no1 (centres undefined)	5.849%
Cc1cc(-c2cnn(CCNC(=O)c3snnc3C)c2C2CC2)on1	141.4%
COC[C@]12COC[C@H]1CN(C(=O)C1CCSCC1)C2	-5.007%
Cc1ccc(CN(C)Cc2nc3c(cnn3C)c(=O)[nH]2)o1	10.6%
CCOCCC(=O)N1CCCCC1CCn1cccn1 (centres undefined)	-10.55%
O=C(Cc1ccccn1)N1CCc2c(O)nc(-c3cnccn3)nc2C1	94.87%
COCCCN1CCCN(C(C)C(=O)Nc2cccc(I)c2)CC1 (centres undefined)	23.62%
COc1cccc(C(=O)N2CCN(CC(O)c3ccccc3)CC2)c1 (centres undefined)	2.631%
Cc1ccc(-c2ccc(=O)n(CC(=O)Nc3nccs3)n2)cc1	124.1%
CC(=O)Nn1ccc2c(nnc3c(-c4ccccc4)cnn32)c1=O	95.62%
CN(Cc1cc(Cl)cc2cccnc12)CC1CCN(CCO)CC1	-4.482%
Nc1cc(CCC2CN(Cc3ccc(C(=O)O)cc3)CCO2)ccn1 (centres undefined)	7.558%
O=C(C1CCOC1)N1C[C@H]2CN(c3ccccc3)C(=O)[C@H]2C1 (some centres undefined)	2.352%
CC1(C)CC(N(Cc2ccccc2)Cc2cccnc2)CC(C)(C)N1.O=C(O)CC(O)(CC(=O)O)C(=O)O	31.11%
O=C(NC1CCCN(CCCc2ccccc2)C1)C1=CCCCC1 (centres undefined)	81.9%
O=C(NCc1nc(NC2CCCC2)c2cc(Cl)ccc2n1)c1cncs1	-2.993%
Cc1nn(C)c2nc(N3CCNC(=O)C3C(C)C)sc12 (centres undefined)	-3.724%
CC(C)Nc1nc2c(s1)C(=O)CN(CC1CC1)C2	101.7%
Cc1ccc(Cl)c(CN2CCN(C)C(C(=O)O)C2)c1F (centres undefined)	102.6%

Compound	Percent Effect
Cc1nc(C(C)C)sc1C(=O)N1CCN(C2CCSCC2)CC1	90.05%
COC(=O)[C@H](C)NC(=O)Cc1c(C)nc2cc(=O)[nH]n2c1C	-6.844%
CNC(=O)c1cc2c(nc1NCC1CC1)CCN(S(=O)(=O)C1CC1)CC2	20.95%
CCO[C@@H]1CC[C@H]2[C@H]1OCCN2C(=O)c1ccc(C)o1	0.08907%
CC(C)C(=O)N1CCC12CCCN(C(=O)c1ccccc1)C2 (centres undefined)	-15.79%
Cc1ccc(C)c(OC2CCN(C(=O)NCC(=O)N3CCCC3)CC2)c1	99.13%
COc1cc2nc(C)sc2cc1NC(=O)C(C)NC(N)=O (centres undefined)	-2.888%
Cc1noc(C)c1CN1C[C@H](OCC2CCN(C)CC2)[C@H]2COC[C@H]21.O=C(O)C(F)(F)F.O=C(O)C(F)(F)F	122.2%
O=C(c1cnccn1)N1CCN2C[C@H](OCc3ccccn3)C[C@H]2C1	1.808%
CCN(CC)S(=O)(=O)NC(=O)c1cc(C)n(-c2ccccc2)n1	6.675%
CNC(=O)CN1CCC(NC(=O)N(C)Cc2cc(C)on2)CC1	7.433%
CCn1ccnc1CN1CCC(N(C)Cc2ncc(C)o2)C1 (centres undefined)	-2.074%
Cc1ccc(C)c(C(=O)NC2CCC(N3C(=O)CCC3=O)CC2)c1 (centres undefined)	7.383%
CC(C)(C)CC1CCCN1Cc1nc(-c2ccco2)no1 (centres undefined)	1.615%
Cc1ncc(CNCC2CCCN2c2cccnn2)s1 (centres undefined)	6.124%
CCc1cc(CN(C)C(=O)CN2CC3(CCNCC3)OC2=O)on1	3.162%
CN(C)S(=O)(=O)N1C[C@H]2CCC[C@@]2(COCc2ccccn2)C1.O=C(O)C(F)(F)F	5.963%
Cc1nn(C)c(C)c1CC(=O)NCc1cccnc1N1CCOCC1	92.54%
Cc1nc(-c2ccccc2C)n(CC(=O)NC(C)C2CC2)n1 (centres undefined)	-5.719%
CN1CCN(C(=O)CCc2cc(Br)cs2)CC1	-6.424%
Cc1nn(C)c(N(C)C)c1CNC(C)COc1ccccc1F (centres undefined)	101.5%
CCC(=O)NCCCn1c(-c2cccnc2C)cc2cccnc21.Cl	116.3%
N#Cc1cccnc1N1CCCN(CC(=O)N2CCNC(=O)C2)CC1	-3.438%
Cc1nc(CN2CCN(c3ccc4nncn4n3)C(C)C2)oc1C (centres undefined)	98.31%
Cc1ccccc1CC(=O)N1CCc2c(ncnc2N2CCOCC2)C1	2.572%
Nc1cc(C(=O)N2CCC3(CC2)Nc2ccccc2NC3=O)ccn1	3.743%
